# Screening data deposited in PubChem by Buhrlage Lab, Dana-Farber Cancer Institute and Novartis Institutes for BioMedical Research (Cambridge, Mass).
# Shown are actives, neighbours in structure and some others; about 13% of the full set was active somewhere.
# USP30 inh = blocks human USP30 ubiquitin-rhodamine cleavage | actives 5.3% (n = 47,000) | purified USP30, Ub-rhodamine cleavage fluorescence | inhibition, % at 25 µM | Q70CQ3
# USP8 inh = inhibitors of human USP8 deubiquitinase; P40818; AID 1645853; inhibition, % at 20 µM; purified USP8, Ub-rhodamine cleavage fluorescence, 30 min; actives 4.2% (n = 47,000)
# USP28 inh = human USP28 deubiquitinase inhibition; actives 3% (n = 47,000); Q96RU2; inhibition, % at 25 µM; purified USP28, Ub-rhodamine cleavage fluorescence, 30 min
# Target sequence (Q96RU2 whole entry, looked up): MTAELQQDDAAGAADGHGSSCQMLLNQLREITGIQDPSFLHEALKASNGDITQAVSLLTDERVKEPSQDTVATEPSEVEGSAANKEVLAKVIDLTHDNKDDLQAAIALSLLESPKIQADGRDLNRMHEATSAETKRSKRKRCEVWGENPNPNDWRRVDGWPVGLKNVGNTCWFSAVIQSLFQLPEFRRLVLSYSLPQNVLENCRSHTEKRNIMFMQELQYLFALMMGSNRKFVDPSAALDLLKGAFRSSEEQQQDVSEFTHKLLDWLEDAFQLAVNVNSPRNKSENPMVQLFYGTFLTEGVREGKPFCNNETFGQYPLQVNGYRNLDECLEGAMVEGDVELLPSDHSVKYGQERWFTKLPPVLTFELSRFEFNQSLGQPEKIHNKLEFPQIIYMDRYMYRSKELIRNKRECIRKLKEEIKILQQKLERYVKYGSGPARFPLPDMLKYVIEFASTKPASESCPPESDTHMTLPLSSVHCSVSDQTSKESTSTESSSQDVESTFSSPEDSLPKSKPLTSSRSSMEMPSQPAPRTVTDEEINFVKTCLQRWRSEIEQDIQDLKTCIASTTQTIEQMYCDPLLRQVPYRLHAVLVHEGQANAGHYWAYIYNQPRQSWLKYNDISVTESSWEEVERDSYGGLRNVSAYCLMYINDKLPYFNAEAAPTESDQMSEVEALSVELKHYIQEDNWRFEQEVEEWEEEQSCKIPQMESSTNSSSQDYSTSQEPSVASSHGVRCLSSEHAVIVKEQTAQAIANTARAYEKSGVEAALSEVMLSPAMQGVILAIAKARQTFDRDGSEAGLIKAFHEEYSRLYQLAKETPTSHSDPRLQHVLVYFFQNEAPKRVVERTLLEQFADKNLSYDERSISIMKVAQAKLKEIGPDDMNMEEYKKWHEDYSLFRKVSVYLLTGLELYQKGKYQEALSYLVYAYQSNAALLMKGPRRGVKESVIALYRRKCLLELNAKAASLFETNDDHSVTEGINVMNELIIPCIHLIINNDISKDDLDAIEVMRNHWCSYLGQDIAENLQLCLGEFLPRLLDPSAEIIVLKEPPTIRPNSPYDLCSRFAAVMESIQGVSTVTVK
# USP10 inh = human USP10 deubiquitinase inhibition. purified USP10, Ub-rhodamine fluorescence, 60 min. actives 1.1% (n = 47,000). AID 1645856. inhibition, % at 20 µM. Q14694
# USP17 block = blocks human USP17 ubiquitin-rhodamine cleavage; A8MUK1; purified USP17, Ub-rhodamine cleavage fluorescence, 3 h; inhibition, % at 50 µM; actives 6.5% (n = 47,000); AID 1645855
# An asterisk follows results filed as active. Rule as the data show it: active = inhibition above about 30%; inactive = the rest.
SMILES,USP30 inh,USP8 inh,USP28 inh,USP10 inh,USP17 block
COc1ccc(NC(=O)CCc2c(C)c3c(C)nn(-c4ccccc4)c3n(C)c2=O)cc1OC,3,-1,8,-1,16
CCN1CCN(c2ccc(-c3nc(-c4ccccc4)no3)nn2)CC1,23,22,12,3,22
Fc1ccc(F)c(-c2nnc(-c3ccc(-n4ccnc4)nc3)o2)c1,25,25,17,-4,47*
CCC(C(=O)Nc1cccc(OC)c1)n1c(=O)[nH]c2ccccc2c1=O (stereo unspecified),1,5,-2,1,-2
CS(=O)(=O)N(CC(=O)Nc1ccc(CC#N)cc1)c1ccc2c(c1)OCO2,3,11,-4,4,-1
COc1ccc(C(=O)Nc2ccc(-c3nc4ncccc4o3)cc2)cc1Br,26,9,21,-1,32*
NC(=O)C1CCCN1c1ncnc2sc3c(c12)CCC3 (stereo unspecified),-20,-6,-7,-2,-3
Cc1ccnc(NC(=O)c2ccn(COc3ccc(Cl)cc3)n2)c1,72*,31*,25,3,47*
CCN(CC)c1ccc2ccc(C(=O)N3CCCC3)cn12,-105,-204,-34,-8,-52
O=S(=O)(c1ccccc1F)N1CCOC(c2cnccn2)C1 (stereo unspecified),21,25,8,0,17
COc1ccc(CCN(C)c2ncnc3c2[nH]c2ccccc23)cc1OC,-17,0,-7,-5,0
Cc1cccc(C(=O)Nc2ccccc2Sc2nc3c(c(=O)n(C)c(=O)n3C)n2C)c1,71*,19,31*,-2,33*
O=C(Nc1ccc(Cl)cc1)C1Cn2ccnc2C2(CCN(C(=O)C3CC3)CC2)O1 (stereo unspecified),-6,-110,0,-4,-20
CCCCc1nc2ccccc2n2c(-c3ccccc3)c3c(=O)n(C)c(=O)n(C)c3c12,-19,-54,-14,-7,0
CCn1c(=Nc2ccc(Cl)cc2)ccc2ccccc21,-25,-5,-3,2,-8
COc1ccc(-n2nnc(C(=O)Nc3ccccc3)c2N)cc1,14,19,12,4,51*
O=C(Cc1ccc(S(=O)(=O)N2CCOCC2)s1)NCc1cccc(Cl)c1,-260,40*,-36,-6,6
Cc1ccccc1CN1C[C@@H]2c3nc(NCC4CC4)ncc3CS(=O)(=O)[C@@H]2C1,-68,35*,-38,-8,-22
Cc1ccc(CN2C(=O)c3cc4ccccc4n3CC2(C)C(=O)NCc2ccccc2)o1 (stereo unspecified),30,5,8,7,64*
Cc1onc(C(C)C)c1C(=O)N1CCCCC1c1ccn2nccc2n1 (stereo unspecified),5,2,2,1,0
COc1ccc(CCNC(=O)c2ccc3c(c2)N(Cc2ccc(F)cc2)C(=O)c2ccccc2S3=O)cc1OC (stereo unspecified),-25,-9,-10,3,-8
Cc1cc(/C=C2\C(=N)N3N=CSC3=NC2=O)c(C)n1-c1cccc(F)c1,-157,-13,-52,9,-29
c1coc(-c2cc3nc(NCCCn4ccnc4)ccn3n2)c1,-92,15,23,-6,46*
O=C(Nc1nnc(-c2ccc(F)cc2)s1)c1c(F)cccc1F,26,-10,11,-3,41*
Cc1cc(C)n(-c2ccc(C(=O)NCc3ccc(F)cc3F)cn2)n1,-31,-21,-5,0,-15
SMILES,USP30 inh,USP8 inh,USP28 inh,USP10 inh,USP17 block
Cc1cccc(OCC(=O)Nc2nc3c(s2)CCCC3)c1,24,-19,48*,14,13
Cc1ccccc1OCCC(=O)NC(c1ccccc1)c1ccccc1,21,12,10,0,32*
Cc1ccc(CN2CC[C@@H]3[C@H](CC2)N(S(C)(=O)=O)CCS3(=O)=O)cc1,11,-9,-4,-1,0
O=C(CCn1c(=O)[nH]c2ccccc2c1=O)N1CCN(c2ccc(F)cc2)CC1,-15,-13,-9,2,-12
CNC(=O)CC1NC(=O)c2csc(n2)-c2ccc(-c3nc(C4=NC(C(=O)N5CCCC5C(N)=O)CO4)cs3)nc2-c2csc(n2)-c2csc(n2)C(C(O)c2ccccc2)NC(=O)CNC(=O)c2nc(sc2COC)C(C(C)C)NC(=O)c2nc1sc2C (stereo unspecified),6,6,42*,-2,75*
COc1ccc(-c2cc(-c3nnc4n3CCCCC4)n(-c3ccccc3)n2)cc1,28,16,60*,3,15
COc1ccccc1NS(=O)(=O)c1ccc(C)c(NC(=O)CCOc2ccccc2F)c1,2,-141,17,6,-15
